CCHFV vOTU inh = blocks the CCHF virus ovarian tumor domain protease | CCHFV vOTU protease, Pep-AMC fluorescence | AID 651958 | inhibition, % at 11.5 µM | actives 0.55% (n = 370,000); in the data active means inhibition above about 30%
SARS 3CLpro inh = SARS-CoV 3CLpro protease inhibition. recombinant SARS-CoV 3CLpro, quenched FRET peptide cleavage. AID 1706. actives 0.14% (n = 290,000). P0C6X7. inhibition, % at 6 µM; in the data active means inhibition above about 12%
DUSP3 inh = blocks human VHR1 dual specificity phosphatase | P51452 | recombinant VHR phosphatase, pNPP absorbance | inhibition, % at 13.3 µM | actives 0.52% (n = 290,000); in the data active means inhibition above about 50%
Target sequence (P51452 whole entry, looked up): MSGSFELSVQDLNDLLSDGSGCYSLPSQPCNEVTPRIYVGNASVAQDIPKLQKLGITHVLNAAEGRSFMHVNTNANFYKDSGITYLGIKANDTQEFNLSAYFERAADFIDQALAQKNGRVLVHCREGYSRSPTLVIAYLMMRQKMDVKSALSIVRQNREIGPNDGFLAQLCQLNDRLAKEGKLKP
RecA splice inh = blocks M. tuberculosis RecA intein splicing | inhibition, % (test concentration not listed) | cell-free RecA intein splicing, fluorescence | actives 0.75% (n = 290,000) | P9WHJ3; in the data active means inhibition above about 30%
GDH-TPI counter-1 = GDH-TPI coupled enzyme inhibition counter-screen | actives 1.2% (n = 360,000) | AID 588335 | GDH-TPI coupled enzyme counterscreen, NADH absorbance | inhibition, % at 4.8 µM; in the data active means inhibition above about 30%
Mtb FBA inh = inhibitors of M. tuberculosis fructose-bisphosphate aldolase | P9WQA3 | purified M. tuberculosis FBA, fluorescence read-out | inhibition, % at 1 µM | actives 2.3% (n = 360,000)
Target sequence (P9WQA3 whole entry, looked up): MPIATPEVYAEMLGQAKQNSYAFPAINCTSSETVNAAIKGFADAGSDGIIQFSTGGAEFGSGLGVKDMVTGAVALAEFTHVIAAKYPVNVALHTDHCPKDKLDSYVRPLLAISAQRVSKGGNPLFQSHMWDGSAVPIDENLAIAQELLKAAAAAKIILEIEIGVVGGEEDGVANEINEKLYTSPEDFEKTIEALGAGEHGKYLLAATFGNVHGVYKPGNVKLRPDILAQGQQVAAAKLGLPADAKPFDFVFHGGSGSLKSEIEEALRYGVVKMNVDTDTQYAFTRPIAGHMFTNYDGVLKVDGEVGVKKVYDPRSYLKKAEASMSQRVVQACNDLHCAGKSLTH
Mtb FBA inh conf = Mtb FBA inhibition, confirmed. inhibition, % at 1 µM. purified M. tuberculosis FBA, fluorescence read-out. actives 78% (n = 5,600). shares compounds with Mtb FBA inh. AID 651616
GDH-TPI counter-2 = GDH-TPI inhibition counter-screen for FBA inhibitors. shares compounds with Mtb FBA inh. GDH-TPI coupled enzyme counterscreen, fluorescence. inhibition, % at 1 µM. actives 81% (n = 5,600); in the data active means inhibition above about 10%
Hits are given with their value; - = inactive; . = no result shown; + = active, no number. Sampled rows, rich in hits. Any-hit rate of the full collection: about 4.7%. Unless noted, no stated cut-off is given here; in the data, active means inhibition above about 27%; inactive means the rest.

SMILES	CCHFV vOTU inh	SARS 3CLpro inh	DUSP3 inh	RecA splice inh	GDH-TPI counter-1	Mtb FBA inh	Mtb FBA inh conf	GDH-TPI counter-2
CCc1ccc2[nH]cc(S(=O)(=O)c3ccc(C)c(C)c3)c(=O)c2c1	-	-	-	-	-	-	.	.
Cc1ccc(SCc2ccc(C(=O)NCc3cccnc3)cc2)cc1	-	-	-	-	-	-	.	.
Cn1c2ccccc2c2c(C(=O)NCCCN3CCCC3=O)cn(C3CCCCC3)c(=O)c21	-	-	-	-	-	35.5	98.0	85.0
O=C(N[C@@H](Cc1cccnc1)C(=O)N1CCC[C@H]1C(=O)NCCc1ccccc1Cl)c1ccc(Cl)c(Cl)c1	-	.	.	.	.	.	.	.
COc1ccc(-c2nc(C#N)c(NCCc3ccccc3)o2)cc1OC	-	-	-	-	-	102	+	+
Cc1cc(=O)oc2cc(O[C@@H]3O[C@H](CO)[C@@H](O)[C@H](O)[C@H]3O)ccc12	-	-	-	-	-	-	.	.
CCCCOc1ccc(C(=O)NC2CCCCN(C)C2=O)cc1 (stereo unspecified)	-	.	.	.	.	.	.	.
Cc1ccc(Cc2c(C)c(C#N)c3[nH]c4ccccc4n3c2=O)cc1	-	-	-	-	-	47.8	95.5	64.6
Cc1ccc(-n2nc(C)c3c2NC2=C(C(=O)CC(C)(C)C2)C3c2ccccc2OCC(=O)O)cc1 (stereo unspecified)	-	-	-	-	-	36.9	194.2	129.4
CC(=O)N1CCC2(CC1)CC(=O)c1cc(OCC(=O)NCc3ccco3)ccc1O2	-	-	-	-	-	35	121	80
CC1(C(=O)N(CC(=O)NC2CCCC2)Cc2ccc(Cl)cc2)CC(=O)N=C2C=CC=CN21 (stereo unspecified)	-	-	52	-	-	89	+	+
CCC1CCCCN1Cc1c(O)ccc2c(=O)c(-c3ccccc3OC)coc12 (stereo unspecified)	-	.	.	-	-	83	43	31
Cc1c(C)c2ccc(OCC(=O)NCCCN3CCCC3=O)cc2oc1=O	-	-	-	-	-	86.6	55.7	45.7
NC(=O)c1sc2nc3c(c(-c4ccco4)c2c1N)CCCC3	-	-	-	-	-	-	.	.
N#Cc1ccc(C2CC(OCCF)=CC(=O)O2)cc1 (stereo unspecified)	-	.	.	.	.	.	.	.
COc1cccc(C(=O)C2CCCN(Cc3ccccn3)C2)c1 (stereo unspecified)	-	-	-	-	-	-	.	.
Nc1ccccc1SCc1cn2cccnc2n1	-	-	-	.	-	-	.	.
CCNC(=O)NC(=O)COC(=O)c1ccccc1SCC(=O)NC(=O)NCC	-	-	-	-	-	79.0	-	-
Oc1ccc(C=Nc2cccc3ccccc23)c(O)c1	-	-	-	-	-	62	132	122
COc1ccc(-c2oc3ccccc3c2C(=O)OCc2ccc(O)cc2)cc1	-	-	-	-	-	74.4	59.8	63.5
CC(=O)N(Cc1ccccc1)C(CC(=O)NCc1ccccc1)C(=O)O (stereo unspecified)	-	.	.	.	-	-	.	.
CCOC(=O)c1nc(-c2ccccc2)oc1N1CCOCC1	-	-	-	-	-	97	120	95
O=C(N/N=C/c1sc(=O)n(Cc2ccc(Br)cc2)c1Cl)c1ccco1	-	-	-	-	-	-	.	.
COc1cccc(-c2cc3nc(-c4ccccc4)cc(N4CCCC(O)C4)n3n2)c1 (stereo unspecified)	-	-	-	-	-	102.0	198.6	140.7
O=C1CCCc2c1ccc1ccccc21	-	.	.	.	-	-	.	.
SMILES	CCHFV vOTU inh	SARS 3CLpro inh	DUSP3 inh	RecA splice inh	GDH-TPI counter-1	Mtb FBA inh	Mtb FBA inh conf	GDH-TPI counter-2
CCOC(=O)c1nc2cc3n(c(C)c-2c1C)C(C)C(C)=C3C (stereo unspecified)	-	-	-	-	-	36.9	63.5	50.0
COCCn1c(=N)c(S(=O)(=O)c2ccc(F)cc2)cc2c(=O)n3ccccc3nc21	-	-	-	-	-	34.2	51.6	40.8
CCOC(=O)N1CCC(Nc2c(N3CCN(c4cc(Cl)ccc4C)CC3)c(=O)c2=O)CC1	-	-	-	-	-	-	.	.
COc1ccc2ccccc2c1/C=N/NC(=O)CC1(C)OCCCO1	-	-	-	-	-	-	.	.
COc1ccc2cc(C(=O)C3CCCN(C(=O)CCc4ccccn4)C3)ccc2c1 (stereo unspecified)	-	-	-	-	-	96	94	62
CCOc1cccc2cc(C(=O)NCc3cccnc3)c(=O)oc12	-	-	-	-	-	-	.	.
COc1ccc2oc(C(=O)OC(C)C(=O)NC3(C#N)CCCCC3)c(C)c2c1 (stereo unspecified)	-	.	.	-	-	28	39	29
O=S(=O)(NCc1ccc(Cl)c(Cl)c1)c1cc(Cl)ccc1N1CC[C@@H](O)C1	-	.	.	.	.	.	.	.
Cc1cc(C)n(C(=O)c2ccc(C)o2)n1	-	-	-	-	-	-	.	.
COc1ccc(CNC(=O)CCCC2=NS(=O)(=O)c3ccccc3N2)cc1	-	-	-	-	-	101.7	132.2	139.0
CCCCn1nc2cc(C(=O)NC3CCCc4ccccc43)ccc2c1OCC (stereo unspecified)	-	-	-	-	-	36	184	132
CCc1cc2c(COC(=O)c3c(C)noc3C)cc(=O)oc2cc1O	-	-	-	-	32	33	85	62
CCOc1ccc(/C=N/NC(=O)c2nnn(-c3nonc3N)c2-c2ccc(OCC)cc2)cc1	-	-	-	-	-	-	.	.
COC(=O)[C@]12C[C@H](CC(=O)N3CCC(c4ccccc4)CC3)C(=O)N(CCc3ccc(OC)c(OC)c3)C1=C[C@H](COCc1ccccc1)O[C@@H]2C	-	.	.	.	.	.	.	.
COc1ccc2nc(SCC(=O)O)nc(C)c2c1	-	-	-	.	-	39	101	90
O=C(NNC(=O)c1cc2ccccc2cc1O)Nc1ccc(Br)cc1	-	-	-	-	-	28	106	91
CC1=CC=CC2=NC(=O)CC(C)(C(=O)N(CC(=O)NC3CCCC3)Cc3ccc(Cl)cc3)N12 (stereo unspecified)	-	-	-	-	-	106	+	+
CCOC(=O)c1cn2cccnc2n1	-	-	-	-	-	104	151	134
CCCCNC(=O)C[C@@H]1C[C@@]2(C(=O)OCC)CCC=C2N(CCC2=CCCCC2)C1=O	-	.	.	.	.	.	.	.
Fc1cccc2sc(Nc3nc4ccccc4s3)nc12	-	-	-	-	-	32	193	134
CCOC(=O)[C@]12CCC=C1N(Cc1ccc3c(c1)OCO3)C(=O)[C@H](CC(=O)N1CCN(C(=O)c3ccco3)CC1)C2	-	.	.	.	.	.	.	.
CCn1c(=O)c2cc(C(=O)NCC(OC)OC)sc2c2ccccc21	-	-	-	-	-	61	+	179
c1ccc2c(c1)COc1c3ncccc3nn1-2	-	.	.	.	-	33	37	32
C=CCOc1ccc(C2C(C#N)=C(N)N(N(C)C)C3=C2C(=O)CCC3)cc1 (stereo unspecified)	-	-	-	-	-	-	.	.
COc1ccccc1-c1cc2ccccc2[nH]1	-	-	-	-	-	90	49	27
c1ccc(-c2nc3nonc3c3nc4ccccc4n23)cc1	-	-	-	-	-	-	.	.
O=C(O)CSc1nc(-c2ccccc2)c(-c2ccccc2)[nH]1	-	-	-	-	-	29	-	-
CCSc1nc2c(c(=O)[nH]1)C(c1ccc(C)cc1)C1=C(CCCC1=O)N2 (stereo unspecified)	-	-	-	-	-	29.3	147.6	126.4

Bioassay records from PubChem BioAssay.
